Data taken from PubChem BioAssay.
Where “and” joins values, the source holds several entries; their conditions need not be identical. Equal entries are not always repeated. Calls of active or inactive are those of the source. Unless noted, how the calls were made is not given here.

Columns and labels:
[1] = circadian clock period modulators, cell-based, LOPAC library, luminescence reporter (AID 2774); details: circadian reporter cells, at 7 µM, actives lie on both sides;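 further: values are relative to mean of DMSO wells on each plate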
[2] = sensitizers of A549 cells to miR-34 induction, primary screen, imaging, A549 dox-inducible miR-34, nuclei and caspase counts (AID 1347080;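 active means compounds whose cell count with miR-34 switched on is under 0.7 times the count with it off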); details: A549 miR-34 inducible, Hoechst nuclei count, 48 h
[3] = test system: Hepatitis C virus NS3 helicase; assay: HCV NS3 helicase inhibitors, primary screen, biochemical, fluorescence polarization, LOPAC1280 library (AID 687035; in the data active means inhibition above about 37%); details: Purified HCV NS3 helicase, Cy5-dT15 ssDNA binding fluorescence polarization; stronger effect = higher value; concentration not given here
[4] = Cy5 fluorescence quenching or enhancement artefacts, artefact control for HCV NS3 helicase inhibitor project, biochemical, LOPAC1280 (AID 687037); details: Cy5-DNA-NS3h complex fluorescence interference counterscreen
[5] = viability rescue of complex I mutant cybrids, primary screen, cell-based, galactose medium, ATP luminescence (AID 1645843;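 active means z-score of at least 1.8 in each of two replicates, scored against plate mean and spread of sample wells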;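 further: positive z means more ATP and so rescue of galactose-driven cybrid death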); details: complex I mutant cybrid cells, 72 h, stronger effect = higher value
[6] = liver-stage malaria parasite growth inhibition, primary screen, cell-based, HepG2, luciferase luminescence, HepG2 viability (AID 624349; in the data active means parasite load remaining mostly below about 12%, no sharp cut-off; inactive means mostly above about 10%;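 further: 100% = mean of DMSO negative control wells on the same plate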); details: P. berghei liver stage in HepG2, luciferase luminescence, concentration not given here; parasite load remaining: stronger effect = lower value; viability: measured here: HepG2 viability without parasites
[7] = stronger effect = lower value, cell number ratio, induced over uninduced
[8] = measured here: relative caspase fold change +Dox/-Dox
[9] = measured here: total cells with miR-34 induction, stronger effect = lower value
[10] = measured here: total cells without miR-34 induction

SMILES | period change [1] | fold change [2, 7] | fold change [2, 8] | cell count [2, 9] | cell count [2, 10] | inhibition [3] | fluorescence ratio (interference) [4] | z-score [5] | parasite load remaining [6] | viability [6]
CCSC(N)=Nc1ccc(C(F)(F)F)cc1 | 0.125 h (inactive) | 1.02 (inactive) | 0.833 | 5930 | 5830 | – | – | – | – | –
N=S(=O)(O)Cc1noc2ccccc12 | 0.1 h (inactive) | 0.955 (inactive) | 2.62 | 9240 | 9680 | 1% (inactive) | 1 (inactive) | 0.5 (inactive) | – | –
NC(N)=[N+]1CCc2ccccc2C1 | -0.15 h (inactive) | 1.01 (inactive) | 1.06 | 8570 | 8500 | -1% (inactive) | 1.1 (inactive) | -0.075 (inactive) | – | –
CCC[C@@H]1C[C@@H](C(=O)N[C@@H]([C@H]2O[C@H](SC)[C@H](O)[C@@H](O)[C@@H]2O)[C@@H](C)O)N(C)C1 | – | 0.982 (inactive) and 0.853 (inactive) | 0.967 and 1.36 | 11000 and 8020 | 11200 and 9400 | – | – | 1.21 (inactive) | 53.4% (inactive) and 46.6% (inactive) | 129% and 47.8%
C[N+](C)(C)CCOP(=O)(O)OP(=O)([O-])OC[C@H]1O[C@@H](n2ccc(N)nc2=O)C(O)[C@H]1O (some centres undefined) | – | 1.01 (inactive) | 1.19 | 10900 | 10800 | -3% (inactive) | 1 (inactive) | 0.115 (inactive) | – | –
CNc1ncnc2c1ncn2[C@H]1C[C@H](OP(=O)(O)O)[C@@H](COP(=O)(O)O)O1 | -0.03 h (inactive) | 1.08 (inactive) | 1.03 | 10600 | 9840 | -4% (inactive) | 1 (inactive) | 0.465 (inactive) | – | –
NC(N)=N[C@@H](CCC(=O)O)C(=O)O | 0.01 h (inactive) | 0.954 (inactive) and 0.929 (inactive) | 1.36 and 1.31 | 9760 and 6110 | 10200 and 6580 | -3% (inactive) | 1 (inactive) | 0.175 (inactive) | – | –
NC[C@H]1O[C@@H](n2cnc3c(N)ncnc32)[C@H](O)[C@@H]1O | – | 1.07 (inactive) | 1.37 | 9860 | 9210 | -3% (inactive) | 1 (inactive) | 1.03 (inactive) | – | –
Cc1nc(N=Nc2cc(S(=O)(=O)O)c3cc([N+](=O)[O-])cc(S(=O)(=O)O)c3c2)c(COP(=O)(O)O)c(C=O)c1O | -0.275 h (inactive) | 1.02 (inactive) | 1.61 | 10500 | 10300 | 58% (active) | 0.8 (active) | 1.9 (active) | – | –
NC(=S)c1ccc[n+]([C@@H]2O[C@@H](COP(=O)([O-])OP(=O)(O)OC[C@H]3O[C@@H](n4cnc5c(N)ncnc54)C(OP(=O)(O)O)[C@H]3O)C(O)C2O)c1 (some centres undefined) | 0.055 h (inactive) | 0.943 (inactive) | 1.17 | 10100 | 10700 | -5% (inactive) | 1 (inactive) | 0.57 (inactive) | – | –
